The source made the active and inactive calls. Unless noted, no rule for the calls is given here.
What was measured:
[1] = compounds binding Alexa647 anti-His antibody – biochemical, small-molecule microarray, 635 nm fluorescence, artefact control for SMM control protein annotation, primary screen (AID 1128); conditions: higher = more signal;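 also: score merges feature fluorescence with signal-to-noise for each printed compound spot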
[2] = test system: Human papillomavirus type 1a E7 protein (residues 1-88); assay: HPV1a E7 small-molecule binders, primary screen, biochemical, small-molecule microarray, residues 1-88, 635 nm (AID 1129); conditions: small-molecule microarray binding, fluorescence 635 nm; higher = more signal
[3] = biological target: Focal adhesion kinase 1 (Homo sapiens) (UniProt Q05397); assay: PTK2 protein binding on printed compound slides – biochemical, small-molecule microarray, 635/667 nm fluorescence, BSA, DTT, primary screen (AID 1130); conditions: 635 nm fluorescence, higher = more signal;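 also: composite of spot emission at 667 nm and signal to noise over triplicate slides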
[4] = test system: Fibrinogen (Alexa647-labelled); assay: Alexa647-fibrinogen binding to printed small molecules – biochemical, small-molecule microarray, 635/667 nm fluorescence, artefact control for SMM control-protein annotation, profiling panel (AID 1131); conditions: fibrinogen-A647 binding fluorescence, higher = more signal;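 also: z-score merges 667 nm fluorescence with per-spot signal-to-noise over triplicate slides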
[5] = biological target: Follistatin (Homo sapiens) (UniProt P19883); assay: FST protein binding to printed compounds – biochemical, small-molecule microarray, 635/667 nm fluorescence, primary screen (AID 1132); conditions: 635 nm fluorescence, higher = more signal
[6] = biological target: Fibroblast growth factor 2 (Homo sapiens) (UniProt P09038); assay: basic fibroblast growth factor binding to printed compounds – biochemical, small-molecule microarray, 635/667 nm fluorescence, primary screen (AID 1133); conditions: FGF2, fluorescence 635/667, higher = more signal
[7] = JC-1 mitochondrial potential readout, lung cancer cells – cell-based, A549, JC-1 fluorescence, basal, 24 h, 100 nL, profiling panel (AID 1138); conditions: higher = more signal;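 also: A549 lung adenocarcinoma cells under basal conditions with no added stimulus; test concentration not given here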
Lefty1 = Lefty1 protein binding to printed compounds – biochemical, small-molecule microarray, 635/667 nm fluorescence, primary screen (AID 1139); conditions: fluorescence 635/667, higher = more signal
[8] = test system: wheat germ agglutinin (Triticum aestivum), Alexa647-labelled; assay: Alexa647-WGA lectin binding to printed small molecules – biochemical, small-molecule microarray, 635/667 nm fluorescence, artefact control for SMM control-protein annotation, profiling panel (AID 1140); conditions: WGA-A647 binding, 635 nm fluorescence, higher = more signal;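 also: score merges 667 nm feature emission with signal to noise over triplicate slides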
[9] = biological target: Luciferin 4-monooxygenase (Photinus pyralis) (UniProt P08659); assay: inhibition of purified Photinus pyralis luciferase – biochemical, luminescence, purified enzyme, 2006 set, primary screen (AID 1141); conditions: purified firefly luciferase, SteadyGlo luminescence, 30 min; higher = more signal, called active from +8 up or from −8 down;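 also: cell-free assay with purified firefly luciferase at 100 ng per well in PBS; test concentration not given here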
[10] = test system: Wnt5a (protein binding on small-molecule microarray); assay: small molecules binding Wnt5a protein – biophysical, small-molecule microarray, 635/667 nm fluorescence, primary screen (AID 1142); conditions: 635 nm fluorescence, higher = more signal;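 also: fluorescence read at 667 nm with signal to noise per printed feature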
[11] = ATP-based viability of Huh7 replicon cells – cell-based, CellTiter-Glo luminescence, basal, 48 h, cytotoxicity control for HCV replication inhibitor project, primary screen (AID 1143); conditions: higher = more signal, called active from +8 up or from −8 down;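 also: Huh7 hepatoma cells carrying a hepatitis C replication reporter with no stimulus; test concentration not given here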
[12] = Pseudomonas biofilm growth suppression – PAO1 strain, BacTiter-Glo luminescence, LB-PBS, primary screen (AID 1144); conditions: P. aeruginosa PAO1 biofilm, 12 h, higher = more signal
[13] = basal CRE-LacZ reporter activity in PC12 – cell-based, unstimulated, primary screen (AID 1145); conditions: no forskolin, luminescence, 4.5 h, higher = more signal, called active from +8 up or from −8 down
[14] = forskolin-driven CRE-LacZ activity in PC12 – cell-based, CRE-LacZ reporter, forskolin-stimulated, primary screen (AID 1146); conditions: luminescence, 4.5 h, higher = more signal, called active from +8 up or from −8 down;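 also: PC12 cells with 6xCRE LacZ reporter stimulated by forskolin 10 µM; beta-galactosidase reporter signal reflecting CREB driven transcription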
[15] = biological target: Streptavidin (Streptomyces avidinii) (UniProt P22629); assay: compounds binding control protein streptavidin – biophysical, small-molecule microarray, 635/667 nm fluorescence, artefact control for SMM compound annotation, primary screen (AID 1147); conditions: higher = more signal;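 also: signal reflects streptavidin binding to arrayed compounds as a control protein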
[16] = probe aInhba binding on compound microarray – biochemical, small-molecule microarray, 635/667 nm fluorescence, primary screen (AID 1148); conditions: higher = more signal;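 also: score merges 667nm spot fluorescence with signal-to-noise for antibody binding to printed compounds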
Torsin-1A (Homo sapiens) [17] = biological target: Torsin-1A (Homo sapiens) (UniProt O14656); assay: TOR1A wild-type binding on microarray – cell lysate, small-molecule microarray, lysate, 635/667 nm, primary screen (AID 1149); conditions: COS7 hTOR1A-WT lysate, 635 nm fluorescence, higher = more signal
Torsin-1A (Homo sapiens) [18] = biological target: Torsin-1A (Homo sapiens) (UniProt O14656); assay: torsin A mutant lysate binding on microarrays – cell lysate, small-molecule microarray, COS7 lysate, 635/667 nm fluorescence, primary screen (AID 1150); conditions: COS7 hTOR1A mutant lysate, 635 nm fluorescence, higher = more signal;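 also: score pools 667 nm emission and signal to noise measuring lysate protein binding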
[19] = test system: Sonic hedgehog protein (Shh); assay: Sonic hedgehog microarray binding compounds – biochemical, small-molecule microarray, 635/667 nm fluorescence, primary screen (AID 1151); conditions: 635 nm fluorescence, higher = more signal;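 also: Shh protein binding to compounds spotted on small-molecule microarray slides; score combines spot fluorescence intensity with signal-to-noise across triplicate slides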

Sequence of Focal adhesion kinase 1 (Homo sapiens) (Q05397 whole entry, looked up): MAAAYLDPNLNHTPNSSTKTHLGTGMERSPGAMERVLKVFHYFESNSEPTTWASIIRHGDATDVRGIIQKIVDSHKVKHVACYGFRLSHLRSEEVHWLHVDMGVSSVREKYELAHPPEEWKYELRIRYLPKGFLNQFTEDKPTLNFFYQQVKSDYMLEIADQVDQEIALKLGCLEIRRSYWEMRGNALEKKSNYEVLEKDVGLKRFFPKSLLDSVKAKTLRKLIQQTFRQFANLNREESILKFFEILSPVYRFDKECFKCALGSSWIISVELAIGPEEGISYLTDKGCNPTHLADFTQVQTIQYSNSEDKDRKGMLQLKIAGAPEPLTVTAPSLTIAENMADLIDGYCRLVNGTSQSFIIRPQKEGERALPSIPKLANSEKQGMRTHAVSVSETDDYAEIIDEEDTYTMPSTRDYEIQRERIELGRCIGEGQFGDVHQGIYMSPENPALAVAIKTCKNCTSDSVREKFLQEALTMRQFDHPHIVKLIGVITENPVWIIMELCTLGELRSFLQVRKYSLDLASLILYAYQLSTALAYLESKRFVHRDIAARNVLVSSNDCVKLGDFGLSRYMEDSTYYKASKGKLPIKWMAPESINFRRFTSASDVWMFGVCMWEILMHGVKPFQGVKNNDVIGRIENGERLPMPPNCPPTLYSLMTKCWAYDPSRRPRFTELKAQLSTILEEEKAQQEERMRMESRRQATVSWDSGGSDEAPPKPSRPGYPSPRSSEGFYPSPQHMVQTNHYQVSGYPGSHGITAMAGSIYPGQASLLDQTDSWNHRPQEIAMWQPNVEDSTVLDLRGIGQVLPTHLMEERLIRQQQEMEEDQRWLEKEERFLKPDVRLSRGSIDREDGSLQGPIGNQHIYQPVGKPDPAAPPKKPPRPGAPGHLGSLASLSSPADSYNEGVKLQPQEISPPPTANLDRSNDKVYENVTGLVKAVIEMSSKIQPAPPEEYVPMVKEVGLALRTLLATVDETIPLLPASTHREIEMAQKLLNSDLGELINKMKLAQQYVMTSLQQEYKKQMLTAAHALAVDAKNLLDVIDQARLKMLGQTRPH
Sequence of Fibroblast growth factor 2 (Homo sapiens) (P09038 whole entry, looked up): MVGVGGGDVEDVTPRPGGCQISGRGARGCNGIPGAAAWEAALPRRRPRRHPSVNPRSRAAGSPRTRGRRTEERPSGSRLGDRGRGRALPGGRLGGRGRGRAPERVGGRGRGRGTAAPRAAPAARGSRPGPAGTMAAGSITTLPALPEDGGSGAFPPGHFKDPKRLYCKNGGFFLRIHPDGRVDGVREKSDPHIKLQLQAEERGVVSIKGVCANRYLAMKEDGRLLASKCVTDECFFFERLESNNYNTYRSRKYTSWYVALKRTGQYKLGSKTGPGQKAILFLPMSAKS
Sequence of Torsin-1A (Homo sapiens) (O14656 whole entry, looked up): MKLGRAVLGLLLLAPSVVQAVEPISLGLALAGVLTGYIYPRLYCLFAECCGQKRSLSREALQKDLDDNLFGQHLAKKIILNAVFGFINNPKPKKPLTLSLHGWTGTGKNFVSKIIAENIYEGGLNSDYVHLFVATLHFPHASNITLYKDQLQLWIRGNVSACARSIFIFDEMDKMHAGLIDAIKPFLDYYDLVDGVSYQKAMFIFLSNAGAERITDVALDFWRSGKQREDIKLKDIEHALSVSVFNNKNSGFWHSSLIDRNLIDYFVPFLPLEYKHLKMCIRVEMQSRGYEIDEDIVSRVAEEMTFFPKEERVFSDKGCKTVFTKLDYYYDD
Sequence of Follistatin (Homo sapiens) (P19883 whole entry, looked up): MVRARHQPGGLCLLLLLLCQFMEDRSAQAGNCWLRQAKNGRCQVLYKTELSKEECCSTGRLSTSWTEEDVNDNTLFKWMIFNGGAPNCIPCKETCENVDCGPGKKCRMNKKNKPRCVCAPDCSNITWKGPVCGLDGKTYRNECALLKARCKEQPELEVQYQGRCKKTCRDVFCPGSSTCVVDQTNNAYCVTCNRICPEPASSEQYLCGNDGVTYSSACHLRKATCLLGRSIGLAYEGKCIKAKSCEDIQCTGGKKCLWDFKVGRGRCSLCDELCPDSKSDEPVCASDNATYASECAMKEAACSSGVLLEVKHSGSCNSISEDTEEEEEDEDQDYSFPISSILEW
Sequence of Luciferin 4-monooxygenase (Photinus pyralis) (P08659 whole entry, looked up): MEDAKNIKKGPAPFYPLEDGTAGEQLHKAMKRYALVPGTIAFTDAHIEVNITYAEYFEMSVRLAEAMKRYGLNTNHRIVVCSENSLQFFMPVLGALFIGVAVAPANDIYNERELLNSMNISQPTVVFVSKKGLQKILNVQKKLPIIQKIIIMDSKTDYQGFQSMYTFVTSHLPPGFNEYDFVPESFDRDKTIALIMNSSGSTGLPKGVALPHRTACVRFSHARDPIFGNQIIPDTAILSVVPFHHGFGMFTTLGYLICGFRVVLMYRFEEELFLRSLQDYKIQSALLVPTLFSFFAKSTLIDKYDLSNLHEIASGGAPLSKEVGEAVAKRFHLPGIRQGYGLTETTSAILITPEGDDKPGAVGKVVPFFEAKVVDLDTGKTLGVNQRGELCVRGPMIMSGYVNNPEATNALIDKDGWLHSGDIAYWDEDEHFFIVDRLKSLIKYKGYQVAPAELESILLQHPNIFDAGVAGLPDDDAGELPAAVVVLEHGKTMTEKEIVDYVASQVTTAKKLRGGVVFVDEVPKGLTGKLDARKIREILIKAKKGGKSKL
Sequence of Streptavidin (Streptomyces avidinii) (P22629 whole entry, looked up): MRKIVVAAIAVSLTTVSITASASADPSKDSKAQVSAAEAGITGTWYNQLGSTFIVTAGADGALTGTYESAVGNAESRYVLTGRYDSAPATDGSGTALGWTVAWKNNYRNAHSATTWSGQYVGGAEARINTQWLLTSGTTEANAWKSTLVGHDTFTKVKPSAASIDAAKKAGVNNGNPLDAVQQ

| Compound | composite z-score [1] | composite z-score [2] | composite z-score [3] | composite z-score [4] | composite z-score [5] | composite z-score [6] | z-score [7] | composite z-score (Lefty1) | composite z-score [8] | z-score [9] | composite z-score [10] | z-score [11] | z-score [12] | z-score [13] | z-score [14] | composite z-score [15] | composite z-score [16] | composite z-score (Torsin-1A (Homo sapiens) [17]) | composite z-score (Torsin-1A (Homo sapiens) [18]) | composite z-score [19] |
| --- | --- | --- | --- | --- | --- | --- | --- | --- | --- | --- | --- | --- | --- | --- | --- | --- | --- | --- | --- | --- |
| CC(C)CNC(=O)[C@@H]1c2ccccc2C(=O)N(Cc2ccccc2)[C@H]1c1ccc(CO)cc1 | 1.85 | 0.601 | 0.0313 | -0.66 | -0.0977 | 0.605 | 0.0606 | -1.7 | -0.481 | 0.0723 (inactive) | -0.267 | -0.692 (inactive) | -0.33 (inactive) | 0.441 (inactive) | -0.0682 (inactive) | -1.04 | -0.285 | 0.3 | 1.2 | -0.693 |
| C=C(COC)C(=O)CC[C@@H](OC(C)=O)c1ccc(OCCO)cc1 | 0.476 | -0.358 | -0.822 | -0.467 | 1.25 | 0.945 | -0.576 | 0.843 | 0.774 | -1.73 (inactive) | 0.284 | -0.354 (inactive) | -0.176 (inactive) | 0.625 (inactive) | 8.41 (active) | -0.0368 | -0.0523 | 1.82 | -0.241 | 1.64 |
| CC(C)C[C@H]1NC(=O)[C@@H](C)NC(=O)[C@@]23C(=O)N[C@@H](Cc4ccccc4)C2[C@H](C)[C@@]2(C)O[C@H]2C3/C=C/C/C=C\CNC1=O (stereo not given in full) | 1.35 | 0.633 | 0.82 | -0.212 | 0.746 | 0.238 | -0.0228 | 0.754 | 0.532 | -0.327 (inactive) | -0.134 | -0.332 (inactive) | 0.541 (inactive) | 1.94 (inactive) | -0.435 (inactive) | -0.535 | -0.218 | -0.0221 | -0.145 | 1.41 |
| COC(=O)[C@@]1(Cc2ccc(F)cc2)[C@H]2c3cc(C(=O)N(C)C)n(CCO)c3C[C@H]2CN1C(=O)c1ccccc1 | 2.78 | 0.889 | 0.991 | 0.797 | -0.409 | -0.566 | -0.0423 | -0.483 | 0.718 | -0.683 (inactive) | -0.0929 | -0.494 (inactive) | -0.0693 (inactive) | 0.773 (inactive) | 0.0355 (inactive) | -0.208 | 0.0464 | 0.149 | 0.297 | -0.653 |
| C=CCC(OC(C)=O)[C@@H]1[C@@H](N(Cc2cc3ccccc3o2)C(=O)c2ccc(-c3ccccc3)cc2)c2cc(OCCCO)ccc2N1C(=O)c1ccc2ccccc2n1 (stereo not given in full) | -0.492 | -1.42 | 0.202 | -0.858 | 0.313 | -0.171 | 1.71 | -0.194 | -0.0535 | -0.847 (inactive) | -0.202 | 0.214 (inactive) | -0.115 (inactive) | 2.46 (inactive) | -0.531 (inactive) | 0.378 | 0.0228 | 0.179 | 0.165 | 0.135 |
| CCCCC=C[C@@H](NC(=O)c1ccc(C(F)(F)F)cc1)c1ccccc1 | 0.3 | -0.839 | 0.185 | -2.63 | -0.21 | -0.908 | 0.798 | -0.671 | 0.052 | 1.02 (inactive) | -0.467 | -0.954 (inactive) | 1.03 (inactive) | 0.19 (inactive) | 1.47 (inactive) | -0.683 | -0.105 | -0.652 | -0.951 | -0.845 |
| CCOC(=O)C[C@H]1[C@H](OC(=O)Cc2ccc3c(c2)OCO3)[C@@H](NC(=O)c2ccccc2)c2cc(OCCCO)ccc2N1C(=O)Cc1ccc(OC)cc1 | 0.752 | 0.263 | 0.161 | 0.792 | 0.19 | -0.027 | 0.291 | 0.305 | 0.674 | 0.296 (inactive) | -0.0328 | -1.82 (inactive) | -1.04 (inactive) | 2.31 (inactive) | -0.789 (inactive) | 0.662 | -0.045 | 0.693 | 0.749 | -0.256 |
| N#Cc1ccc(C(O)C2C=CC3C(=O)N(c4ccccc4)C(=O)C3N2Nc2ccc([N+](=O)[O-])cc2)cc1 (stereo not given) | 2.33 | 1.25 | 0.895 | 0.991 | 0.499 | -0.207 | -2.34 | -0.44 | 1.4 | 0.279 (inactive) | 0.488 | -0.843 (inactive) | -0.532 (inactive) | -0.0696 (inactive) | -1.24 (inactive) | 1.86 | 0.252 | 0.0605 | 0.212 | -0.51 |
| C=CC[C@]1(C(=O)NCc2ccccc2)COC(c2ccc(OCCCO)cc2)=N1 | 0.16 | -0.0156 | -0.19 | 0.295 | -0.431 | -0.87 | 1.03 | -0.95 | 1.02 | -0.218 (inactive) | 0.602 | -3.63 (inactive) | 0.271 (inactive) | 1.38 (inactive) | -0.505 (inactive) | -0.479 | 0.0503 | 0.29 | 1.52 | -0.88 |
| CC(C)C[C@@H]1NC(=O)[C@@H]2C[C@H](C(=O)O)[C@H](c3ccc(O)cc3)N2C1=O | 2.41 | 1.13 | 0.6 | 0.878 | 1.37 | 1.49 | 0.892 | 1.04 | 0.938 | -2.98 (inactive) | 0.415 | -0.393 (inactive) | -0.934 (inactive) | -0.114 (inactive) | -0.837 (inactive) | 0.741 | -0.013 | 0.656 | 1.05 | 1.74 |
| CCCCC(=C=CC[C@@H](O)c1cccc(OCCO)c1)C[C@@H](O)COCc1ccccc1 | 0.457 | -0.122 | 0.116 | 0.982 | -0.211 | -0.178 | 0.732 | -0.0843 | 0.498 | -1.88 (inactive) | -0.225 | -2.51 (inactive) | -0.279 (inactive) | 6.81 (inactive) | -0.731 (inactive) | -0.577 | -0.05 | -0.387 | -0.444 | 0.362 |
